ELG1 repair inh = qHTS screen for small molecules that inhibit ELG1-dependent DNA repair in human embryonic kidney (HEK293T) cells expressing luciferase-tagged ELG1 | AID 504467, 2011 | Potency, µM (highest dose often 46.1 µM), for inactives: top-dose activity change, negative = inhibition, usual class: inhibitors | HEK293T ELG1-luciferase reporter, luminescence, 16 h; DNA damage induced by 5-fluorouridine | 2.3% of 330,000 active; note: potency is the fitted concentration of half-maximal effect; nearly all actives have a fitted effect of over 55% in size
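Step one: seed 2,000 cells per well. Step two: pin-transfer compound or DMSO alongside 5-fluorouridine. Step three: incubate 16 hr, 37 °C, 5% CO2. Step four: add ONE-Glo, wait 30 min, read luminescence.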
TDP1 cell noCPT = qHTS for Inhibitors of human tyrosyl-DNA phosphodiesterase 1 (TDP1): qHTS in cells in absence of CPT; AID 686978, 2013; 15% of 420,000 active; Potency, µM (series often up to 46.2 µM), inactives show top-dose activity change, negative = growth inhibition, hits mostly inhibitors; DT40 Tdp1-/- hTDP1 cells, no CPT, ATP luminescence, 48 h; note: potency is the fitted concentration of half-maximal effect; nearly all actives have a fitted effect of over 55% in size
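Compound effects on proliferation are scored in DT40 Tdp1-/-;hTDP1 cells in the absence of CPT. ATP levels (CellTiter-Glo luminescence) are recorded after a ≥48 hr, 37 °C incubation.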
DT40 TDP1 CPT = qHTS for Inhibitors of human tyrosyl-DNA phosphodiesterase 1 (TDP1): qHTS in cells in presence of CPT; chicken DT40 Tdp1-/-;hTDP1 cells + 20 nM CPT, ATP luminescence, 48 h; Potency, µM (top dose mostly 46.2 µM), inactives show at the top dose activity change, negative = growth inhibition, hits mostly inhibitors; 12% of 420,000 active; note: potency is the fitted concentration of half-maximal effect; nearly all actives have a fitted effect of over 55% in size
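Cell growth measured by CellTiter-Glo luminescence after a minimum 48 h, 37 C compound exposure with 20 nM CPT in Tdp1-knockout DT40 cells stably expressing hTDP1, seeded 400/well; qHTS titration format.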
HT1080 IDH1KD tx = qHTS for induction of synthetic lethality in tumor cells producing 2HG: qHTS for the HT-1080-IDH1KD cell line; HT-1080 IDH1 knockdown viability, ATP luminescence, 48 h; Potency, µM (titrated, usually from 46.1 µM), for the others: at the highest dose activity, negative = toxicity, most hits filed as cytotoxic; 2% of 360,000 active; AID 686971, 2013;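 note: potency is the fitted concentration of half-maximal effect; 0% = DMSO wells and -100% = cell-free medium wells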
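In this qHTS, HT-1080 cells depleted of IDH1 are exposed for 48 h at 37 °C to compound titrations. Toxicity is scored from CellTiter-Glo luminescence, with DMSO as full viability and medium alone as none.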
HT1080-NT tox = qHTS for induction of synthetic lethality in tumor cells producing 2HG: qHTS for the HT-1080-NT fibrosarcoma cell line | HT-1080-NT fibrosarcoma viability, CellTiter-Glo ATP luminescence, 48 h | Potency, µM (highest dose often 46.1 µM), without a hit: top-dose activity, negative = less viability, hits mostly cytotoxic | 1.6% of 360,000 active;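 note: NT is the 2HG producing partner of a matched IDH1 knockdown line; potency is the fitted concentration of half-maximal effect; 0% = DMSO-treated cells and -100% = media-only wells without cells; nearly all actives have a fitted effect of over 55% in size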
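750 cells/well, RPMI + 5% FBS; 2 h settle, compound pin-transfer, 48 h at 37 degrees C. CellTiter-Glo 10 min RT, luminescence. Normalized to DMSO and media-only wells.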
IL-1B inflam inh = qHTS for Inhibitors of Inflammasome Signaling: IL-1-beta AlphaLISA Primary Screen; THP-1 LPS/ATP IL-1B secretion, AlphaLISA, 16 h; hits give low values; activity change, % at 57.5 µM; 4.7% of 360,000 active; AID 743279, 2014; in the data active = activity change below about -50%; inconclusive = mostly about -30% to -49%
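THP-1 cells pretreated 1 hr with compounds (up to 57.5 uM final), then stimulated with LPS (250 ng/mL final) plus ATP (1.25 mM final); secreted IL-1B measured by AlphaLISA after 16 hr, decreased signal indicating inhibition.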
* hit, by the source's call; ! = repeats disagree; [ ] = remark or other dose. Rows were chosen to be rich in hits. Some 19% of all compounds tested hit in one or more screens of this group. Unless noted, calls come from the whole dose curve; as a rule, active = well fitted curve in the direction sought with a large enough effect; inconclusive = small, poorly fitted or top-dose-only effect, or another doubt; inactive = no such curve, though single readings can be large; an effect the other way counts as inactive or inconclusive. Unless noted, % is set by controls: 0 for no effect and ±100 for the full control effect.

`CSc1nc(C)cc(Nc2cccc(C(=O)O)c2)n1` gave TDP1 cell noCPT -4% and DT40 TDP1 CPT 6%.
Screening CCCCOc1ccc(-c2n[nH]c(=S)n2Cc2ccccc2)cc1 returned ELG1 repair inh -16%, TDP1 cell noCPT 26µM*, DT40 TDP1 CPT inconclusive, HT1080 IDH1KD tx -5%, HT1080-NT tox inconclusive and IL-1B inflam inh 30.
For CCOc1ccc(CCNc2cc(C)nc3ncnn23)cc1OCC the results were ELG1 repair inh 2%, TDP1 cell noCPT 15µM*, DT40 TDP1 CPT 21µM*, HT1080 IDH1KD tx -10%, HT1080-NT tox -13% and IL-1B inflam inh 65.
Screening Cc1cccc(NC(=O)C2CCCN(c3cnccn3)C2)c1 (centres undefined) returned ELG1 repair inh 9%, TDP1 cell noCPT -29%, DT40 TDP1 CPT -2%, HT1080 IDH1KD tx 0%, HT1080-NT tox 6% and IL-1B inflam inh 3.
`CCOc1cc(/C=N/NC(=O)CCc2n[nH]c(=O)[nH]c2=O)ccc1O` gave ELG1 repair inh -2%, TDP1 cell noCPT -19%, DT40 TDP1 CPT 0%, HT1080 IDH1KD tx 24%, HT1080-NT tox 17% and IL-1B inflam inh -5.
Screening Cc1cc(C)c(C(=O)c2ccc(C(=O)N(C(C)C)C(C)C)cc2)c(C)c1 returned ELG1 repair inh inconclusive, TDP1 cell noCPT 18µM*, DT40 TDP1 CPT 16µM*, HT1080 IDH1KD tx inconclusive, HT1080-NT tox inconclusive and IL-1B inflam inh -3.
`CCN1C(=O)[C@@H]2[C@@H](c3ccc(SC4CCCCC4)cc3)N3CCCC[C@@]3(C(=O)OC)[C@@H]2C1=O` gave ELG1 repair inh 17%, TDP1 cell noCPT inconclusive, DT40 TDP1 CPT inconclusive, HT1080 IDH1KD tx -1%, HT1080-NT tox 0% and IL-1B inflam inh -2.
COc1ccc(C(NC(C)=O)c2cc(Cl)c3cccnc3c2O)cc1OC (centres undefined) was read as ELG1 repair inh inconclusive, TDP1 cell noCPT 4.6µM*, DT40 TDP1 CPT 7.3µM*, HT1080 IDH1KD tx -22%, HT1080-NT tox -15% and IL-1B inflam inh 116.
`c1ccc(-c2cc3c(N4CCCCC4)ncnc3s2)cc1` gave ELG1 repair inh -25%, TDP1 cell noCPT inconclusive, DT40 TDP1 CPT -39%, HT1080 IDH1KD tx 5%, HT1080-NT tox 1% and IL-1B inflam inh -15.
CC1(C)CC(=O)C=C(c2ccc(-c3ccc4[nH]ccc4c3)cc2)C1=O was read as TDP1 cell noCPT 26µM*, DT40 TDP1 CPT inconclusive, HT1080 IDH1KD tx inconclusive, HT1080-NT tox inconclusive and IL-1B inflam inh -15.
COC(=O)C(CCSC)NC(=O)c1cn(-c2ccc(OC)cc2)c(=O)c2ccccc12 (centres undefined) was read as ELG1 repair inh -2%, TDP1 cell noCPT 18%, DT40 TDP1 CPT -4%, HT1080 IDH1KD tx 16%, HT1080-NT tox -2% and IL-1B inflam inh -8.
Cc1[nH]n2c(=O)c3c(nc2c1-c1ccc(F)cc1)CCCC3 was read as ELG1 repair inh -10%, TDP1 cell noCPT inconclusive, DT40 TDP1 CPT 16µM*, HT1080 IDH1KD tx -9%, HT1080-NT tox 10% and IL-1B inflam inh 8.
`CCC(SC1=N/C(=C/c2ccccc2OC)C(=O)N1c1ccccc1)C(=O)Nc1cc(C)on1` (centres undefined) gave ELG1 repair inh inconclusive, TDP1 cell noCPT 8.2µM*, DT40 TDP1 CPT 12µM*, HT1080 IDH1KD tx 5%, HT1080-NT tox 4% and IL-1B inflam inh -3.
NC(=O)CN1C(=O)C(O)(CC(=O)/C=C\c2ccc3c(c2)OCO3)c2ccccc21 (centres undefined) was read as ELG1 repair inh inconclusive, TDP1 cell noCPT inconclusive, DT40 TDP1 CPT -18%, HT1080 IDH1KD tx inconclusive, HT1080-NT tox inconclusive and IL-1B inflam inh -88*.
Screening CCOc1ccc(NC(=O)CSc2nc(N3CCOCC3)nc(N3CCOCC3)n2)cc1 returned ELG1 repair inh -3%, TDP1 cell noCPT -7%, DT40 TDP1 CPT 3%, HT1080 IDH1KD tx 1%, HT1080-NT tox 7% and IL-1B inflam inh 3.
COc1ccc(OC)c(-c2cc(Cl)c3c(c2)CC(CNC(=O)c2cccnc2SC)O3)c1 (centres undefined) was read as TDP1 cell noCPT inconclusive and DT40 TDP1 CPT 3%[9.04 µM].
CN(C)C(=O)c1ccc2c(c1)N(CC(=O)NCc1ccc(F)cc1)C(=O)C1CCCCN21 (centres undefined) was read as TDP1 cell noCPT -26% and DT40 TDP1 CPT -23%.
For COc1ccc(C(c2nnnn2C(C)(C)C)N2CCN(c3nc4ccccc4s3)CC2)cc1 (centres undefined) the results were ELG1 repair inh inconclusive, TDP1 cell noCPT 4%, DT40 TDP1 CPT 7%, HT1080 IDH1KD tx 1%[9.24 µM], HT1080-NT tox 10% and IL-1B inflam inh 14.
Screening COC(=O)C(C)N1CCC(=O)c2ccccc2S1(=O)=O (centres undefined) returned ELG1 repair inh 0%, TDP1 cell noCPT 0%, DT40 TDP1 CPT -7%, HT1080 IDH1KD tx 3%, HT1080-NT tox 4% and IL-1B inflam inh 21.
`COc1cc(OC)c2c(OC)c(-c3ccc4c(c3)OCO4)c(=O)oc2c1` gave TDP1 cell noCPT -25% and DT40 TDP1 CPT -5%.
Screening O=C1CSC(=Nc2cccc(Cl)c2Cl)N1Cc1cccnc1 returned ELG1 repair inh -9%, TDP1 cell noCPT inconclusive, DT40 TDP1 CPT inconclusive, HT1080 IDH1KD tx -26%, HT1080-NT tox -12% and IL-1B inflam inh -52*.
For COc1ccc(C2C=C(c3ccccc3)Nc3nc(NC(=O)/C=C/c4ccccc4OC)nn32)cc1 (centres undefined) the results were TDP1 cell noCPT 2.6µM* and DT40 TDP1 CPT 5.8µM*.
